This is a sample that favours compounds with a hit; in the whole collection about 14% have one here.
Pf growth 48h – Primary qHTS for delayed death inhibitors of the malarial parasite plastid, 48 hour incubation; hit rate 5.9% among 310,000; AID 504832, 2011; Potency, µM (titrated, usually from 28.7 µM), inactives show top-dose activity change, negative = inhibition, actives largely listed as inhibitors; P. falciparum luciferase growth in erythrocytes, 48 h; further: potency means the concentration at half of the fitted maximal effect
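Firefly luciferase activity from engineered P. falciparum reports growth; inhibitors lower the luminescent signal. Cultures contained 2% hematocrit erythrocytes at 0.1% final parasitemia.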
Sm TGR block – qHTS Assay for the Inhibitors of Schistosoma Mansoni Peroxiredoxins; purified TGR, DTNB reduction, TNB absorbance 405 nm; hit rate 3% among 360,000; Potency, µM (series often up to 114 µM), without a hit: at the highest dose activity change, negative = inhibition, usual class: inhibitors; AID 485364, 2010; Schistosoma mansoni thioredoxin glutathione reductase (TGR), Q962Y6; further: potency means the concentration at half of the fitted maximal effect; nearly all actives have a fitted effect of over 60% in size
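TGR 20 nM + NADPH 100 uM (dispensed conc.), cpd preinc 15 min RT; start with NADPH (500 uM addition) then DTNB (15 mM addition). Kinetic TNB absorbance, 405 nm filter. Four-parameter Hill fit across titration.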
HCMV antiviral – qHTS Assay for inhibitors of the human cytomegalovirus (HCMV) | HFF cells, HCMV-luciferase reporter, 72 h; active compounds read low | activity change, negative = inhibition, % at 57.5 µM | hit rate 4.5% among 410,000; in the data active means activity change below about -60%; inconclusive means no clear call, values can overlap the other calls; inactive means above about -39%
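HFF cells seeded 16 h at 37C, treated with compounds, infected with luciferase-reporter HCMV at MOI 1 PFU/cell; luciferase read at 72 h post infection, normalized to buffer-only and Salinomycin controls.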
Pf growth 96h – Primary qHTS for delayed death inhibitors of the malarial parasite plastid, 96 hour incubation; AID 504834, 2011; P. falciparum luciferase reporter growth, 96 h; hit rate 6.9% among 320,000; Potency, µM (highest dose often 28.7 µM), inactives show top-dose activity change, negative = inhibition, actives largely listed as inhibitors; further: potency means the concentration at half of the fitted maximal effect
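Compounds incubated with erythrocytes infected by luciferase-expressing P. falciparum (2% hematocrit, 0.05% parasitemia final) for 96 hours, 37 C in 5% CO2. Growth inhibition scored as decreased luciferase luminescence.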
Giardia FBPA inh – qHTS Assay for Inhibitors of Fructose-1,6-bisphosphate Aldolase from Giardia Lamblia; purified Giardia FBPA; Potency, µM (top dose mostly 59.6 µM), without a hit: at the highest dose activity, negative = inhibition, actives largely listed as inhibitors; hit rate 0.71% among 290,000; AID 2451, 2010; further: potency means the concentration at half of the fitted maximal effect; nearly all actives have a fitted effect of over 55% in size
Target sequence (A8B2U2 whole entry, looked up): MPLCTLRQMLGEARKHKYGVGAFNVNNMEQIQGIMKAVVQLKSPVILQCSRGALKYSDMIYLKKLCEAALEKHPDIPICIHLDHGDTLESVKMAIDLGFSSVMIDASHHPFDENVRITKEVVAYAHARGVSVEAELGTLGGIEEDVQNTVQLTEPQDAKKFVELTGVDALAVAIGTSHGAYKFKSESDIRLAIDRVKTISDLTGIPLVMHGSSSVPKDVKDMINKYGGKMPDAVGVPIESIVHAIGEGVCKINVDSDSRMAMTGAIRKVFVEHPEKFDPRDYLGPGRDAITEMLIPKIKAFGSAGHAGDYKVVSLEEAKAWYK
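40 nM FBPA preincubated 10 min at RT with compound (up to 57.5 uM final), then substrate plus GAPDH/TPI/NAD/arsenate coupling and diaphorase/resazurin added. Fluorescence read after 20 min at RT, 525/598 nm.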
* = called active by the depositor; ? = inconclusive; / = no result shown; [ ] = another dose, or the depositor's remark. Unless noted, the call rests on the fitted dose curve; in most records, active means well fitted curve in the direction sought with a large enough effect; inconclusive means small, poorly fitted or top-dose-only effect, or another doubt; inactive means no such curve, though single readings can be large; an effect the other way counts as inactive or inconclusive. On the % scale 0 is the no-effect control and ±100 the full control effect.

SMILES	Pf growth 48h	Sm TGR block	HCMV antiviral	Pf growth 96h	Giardia FBPA inh
COc1ccc2c(c1OC)CN1CCc3cc4c(cc3[C@H]1C2)OCO4	3.7µM*	-2.4%	/	0.721µM*	-10.6%[21.7 µM]
Cc1ccc([C@@H]2CC(=O)[C@@H]3CN(S(=O)(=O)c4ccc(C)cc4)[C@H](c4cccc(Cl)c4)C[C@@H]3N2S(=O)(=O)c2ccc(Cl)cc2)cc1	/	/	-33.5	/	/
CN1[C@@H](Cc2ccccc2)COc2cc(N3CCSCC3)ccc2S1(=O)=O	/	/	-1.8	/	/
CCOC(=O)C(=O)N(C)c1c(CC)nc2c(OCc3cccc(OC)c3)cccn12	/	/	2.2	/	/
CC(=O)c1ccc(N2CCN(C(=O)CCS(=O)(=O)c3ccc4c(c3)NC(=O)CS4)CC2)cc1	?	-0.8%	-25.9	?	/
COC(=O)CCCC1=CC2=C(c3ccccc3)C(=O)C(C)(OC(=O)C3CCCC3)C(=O)C2=CN1CCN1CCOCC1 (centres undefined)	?	35.5µM*	-6.1	?	?
O=C(CC1SC2=NCCN2C1=O)Nc1ccc(Cl)cc1 (centres undefined)	11.5%	8.3%	38.0	2.7%	-0.4%
Cn1c(Cl)cnc1C(O)c1ccccc1 (centres undefined)	8.3%	-12.5%	-39.5	6.57µM*	-2.0%
NS(=O)(=O)c1ccc(NC(=S)NNC(=O)c2ccc(Br)o2)cc1	-4.6%	?	-8.3	?	/
CC1CC(C)(C)CC2(C1)NC(=O)N(CC(=O)N1CCN(S(=O)(=O)c3cccs3)CC1)C2=O (centres undefined)	9.28µM*	1.4%	-9.7	?	/
CCn1cc(CNC(=O)c2cc(COc3ccc(F)cc3F)on2)cn1	-1.8%	0.0%	?	-2.9%	2.5%
CCCCn1c(SCC(=O)Nc2cccc(OC)c2)nc2c(sc3ccccc32)c1=O	/	11.6%	14.5	/	/
Cn1nc(-c2ccc(C(=O)Nc3cccc(Cl)c3)cc2)c2ccccc2c1=O	/	-29.4%	-13.5	3.29µM*	3.9%
CCOc1ccc(C(=O)N2CCc3ccccc32)cc1OCC	?	-8.5%	77.3	-0.5%	-8.8%
CSc1cccc(N2C(=O)C3CCCN3C2=S)c1 (centres undefined)	?	10.1%	42.7	-2.1%	5.2%
O=C1N[C@@H](Cc2ccccc2)COC(=O)[C@@H](Cc2ccc(F)cc2)C/C=C\C[C@@H]1CC(=O)N(CCO)Cc1ccccc1	/	/	-96.5*	/	/
COc1cc(O)c(C(CCN2CCCC(C)C2)c2cc(OC)c(OC)c(OC)c2)c(OC)c1 (centres undefined)	1.31µM*	-8.5%	-1.6	0.522µM*	-26.2%
N/C(=N\N=C/c1ccc(F)cc1)N/N=C\c1ccc(F)cc1	0.738µM*	15.4%	11.9	?	-25.6%
O=C(Nc1ccc(Cl)cc1Cl)C1CCC(=O)N1Cc1ccccc1Cl (centres undefined)	?	0.3%	-23.7	8.28µM*	3.5%
COc1cc(CN2CCC(n3nccc3NC(=O)C3CC3)CC2)cc(OC)c1	-19.7%	3.0%	-13.3	20.9%	-5.0%
Cc1ccc2c(c1)=C/C(=C\c1c(O)[nH]c(=S)[nH]c1=O)C(=O)N=2	11.8%	12.6µM*	/	?	?
COc1cc(CN2CCc3ccc(NC(=O)CCc4ccccc4OC)cc3C2)ccc1O	5.22µM*	12.6µM*	-10.2	-13.8%	-7.3%
CN1c2ccc([N+](=O)[O-])cc2CC2(C(=O)NC(=O)N(c3ccc(Br)cc3)C2=O)C1c1ccccc1 (centres undefined)	1.65µM*	15.0%	-9.2	?	-1.4%
Cc1nn(C)c2c1c(-c1ccccc1)cc(=O)n2Cc1ccc(Cl)cc1	/	8.6%	-0.2	/	/
CCOC(=O)c1nnc2cc(C)nn2c1C	11.0%	-4.4%	3.9	2.5%	-3.9%
SMILES	Pf growth 48h	Sm TGR block	HCMV antiviral	Pf growth 96h	Giardia FBPA inh
Cc1ccc(CNC(=O)CN2C(=O)COc3ccc(S(=O)(=O)N4CCCCC4)cc32)o1	6.5%	25.1µM*	?	-15.6%	4.2%
CC(C)CC(C(=O)O)N(Cc1ccccc1)Cc1ccccc1 (centres undefined)	14.1%	-2.0%	41.6	69.3%	-6.9%
CCOc1ccc(-c2onc(C(F)(F)F)c2-c2cscn2)c(O)c1	4.65µM*	1.0%	-31.6	/	-19.5%
CC1Sc2ccc(C(=O)Nc3ncccc3O)cc2NC1=O (centres undefined)	147.0%	-16.2%	37.7	144.8%	/
O=C(O)CCc1ccc(-c2ccc(F)cc2)n1NC(=O)c1ccco1	-1.8%	39.8µM*	-29.6	126.5%	-1.3%
CN1C(=O)C(Cc2cccs2)C(=O)N(C)C1=O	-2.8%	?	-21.4	-19.3%	-0.8%
